Results filed as inconclusive are left out. Unmarked numbers belong to inactive results. Calls follow the shape of the dose curve; as a rule, active = well fitted curve in the direction sought with a large enough effect (not every such curve was filed as active); inconclusive = small, poorly fitted or top-dose-only effect, or effect the other way, or another doubt; inactive = no such curve, though single readings can be large or run the other way.

The nature of the test: Cell viability assay for measurement of the protective activity of small molecules against cell death caused by Zika virus infection in human neural progenitor cells (hNPCs).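 Also: 0% = ZIKV-infected cells without compound and 100% = uninfected cells.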 Particulars: hNPC ZIKV-induced death protection, ATP luminescence, 72 h; series mostly up to 46.1 µM; protection, negative = more death: at the top concentration. The source says:
National Center for Advancing Translational Sciences [NCATS] Johns Hopkins University School of Medicine Florida State University Assay Overview: Zika virus infection causes cell death in certain cell types including human neural progenitor cells (hNPCs), astrocytes, and astrocytoma cell line (SNB-19). This cell viability assay measures the ATP content (level) in human neural progenitor cells (hNPCs) using a luminescence readout that is proportional to viable cell numbers. Decrease in the luminescence signal after Zika virus infection indicates the cell death caused by Zika virus. Small molecule inhibitors […] the decreased luminescence signal after Zika virus infection, indicating the protective effect of that small molecule on the cell death caused by Zika virus infection. This observed protective effect of small molecules against Zika virus induced cell death may result from inhibition of virus replication or cellular response to the virus infection.
Assay Protocol Summary: The medium for hNPCs consists of DMEM/F12, N2 supplement (ThermoFisher, Cat.# 17502048), NEAA (ThermoFisher, Cat. # 11140050), 2 ug/ml heparin, 2 uM cyclopamine, and B27 (ThermoFisher, Cat. # 17504044). The ATP content assay kit (PerkinElmer, Cat.# 6016731) was used to determine cell viability. The reagent was reconstituted and prepared as described by the manufacturer. Cells were seeded in 384- or 1536-well assay plates and cultured at 37 C with 5% CO2 for 16 to 20 hours. The typical cell seeding density in the 1536-well plate assay is 350 cells/well in 3 ul medium for hNPCs in the tissue cultured treated/PDL coated plates. Compounds were added to cells and incubated for one hour before addition of ZIKV solution to cells (2 FFU/cell). After incubation at 37 C with 5% CO2 for 72 hours, the reagent mixture of the ATP content assay kit was added to each well, followed by incubation at room temperature for 10 minutes. The luminescence intensity of the assay plates was measured using a ViewLux plate reader (PerkinElmer). […] The percentage inhibitions of the decreased cell viability by small molecule inhibitors were then calculated.
Turning to `CCN1/C(=C/C=C/c2sc3ccccc3[n+]2CC)Sc2ccccc21`, the “protection, negative = more death” value was -80.2% [at 23.8 µM].

For `COc1ccc(CC2=NN3C([C@@H](CCc4ccccc4)[C@@H](C)O)=NC(C)C3C(=O)N2)cc1OC` (stereo not given in full), the “protection, negative = more death” value is -42.9%.

`COc1cccc(-c2cc(=O)c3ccccc3o2)c1N`: the “protection, negative = more death” value was -47.7%.

Regarding `[O-][n+]1ccccc1SSc1cccc[n+]1[O-]`, the “protection, negative = more death” value is -73.9% [at 88.3 µM].

For the compound `O=C1c2ccccc2C(=O)c2c1ccc(O)c2O`, the “protection, negative = more death” value was -21.6%.

With `C=C1C(=O)[C@@]23C(CC[C@@H]1[C@H]2O)[C@@]12CO[C@]3(O)[C@@H](O)[C@@H]1C(C)(C)CC[C@@H]2O` (stereo not given in full), the “protection, negative = more death” value is -75.9%.

`CC1=C(CO)C(=O)O[C@@H]([C@@H](C)[C@H]2CC[C@H]3[C@@H]4C[C@H]5O[C@]56[C@@H](O)C=CC(=O)[C@]6(C)[C@@H]4CC[C@]23C)C1`: the “protection, negative = more death” value was -5.61%.

On to `COc1ccc(NC(=O)/C=C/c2ccc(Cl)cc2)cc1`, for which the “protection, negative = more death” value was -28.4%.

Turning to `CC(C)(C)COc1ccc(-n2cc(C(=O)O)cn2)cc1C#N`, the “protection, negative = more death” value is -36.5% [at 88.3 µM].

As to `CCCC(=O)OC[C@@H](OC(=O)CCC)[C@@H](OC(=O)CCC)[C@H](Cn1c2nc(=O)[nH]c(=O)c-2nc2cc(C)c(C)cc21)OC(=O)CCC`, the “protection, negative = more death” value is -47.2%.

In the case of `CNC1[C@H](O)C(O[C@@H]2C(O)C(O[C@H]3O[C@H]([C@@H](C)NC)CC[C@H]3N)[C@@H](N)C[C@H]2N)OC[C@]1(C)O` (stereo not given in full), the “protection, negative = more death” value is 4.9%.

`C/C(=N\O)c1ccc(OCC(=O)N2CCCCC2)cc1`: the “protection, negative = more death” value is -29.6%.

Regarding `CCCS(=O)c1ccc2nc(NC(=O)OC)[nH]c2c1` (stereo not given), the “protection, negative = more death” value was -43.9%.

For `CC(C)OC(=O)CCCC=CC[C@@H]1[C@H](C=C[C@@H](O)COc2cccc(C(F)(F)F)c2)[C@H](O)C[C@@H]1O`, the “protection, negative = more death” value is -31%.

With `Cc1nc(-c2ccc(OCC(C)C)c(C#N)c2)sc1C(=O)O`, the “protection, negative = more death” value is -46.3%.

Take `CCC(C(=O)O)c1ccc(N2Cc3ccccc3C2=O)cc1` (stereo not given): the “protection, negative = more death” value is -9.9%.

For the compound `COc1cccc2c1C(=O)c1c(O)c3c(c(O)c1C2=O)C[C@@](O)(C(=O)CO)C[C@@H]3O[C@H]1C[C@H](N)[C@H](O[C@@H]2CCCCO2)[C@H](C)O1`, the “protection, negative = more death” value is -84.3%.

As for `COc1cccc(-c2ccc(NC(=O)C3=C(C(=O)O)CCC3)c(F)c2)c1`, the “protection, negative = more death” value was -16.9%.

For the compound `CS(=O)(=O)c1ccc(-c2cn3ccccc3n2)cc1`, the “protection, negative = more death” value was -69.3%.

Take `Cc1csc(NC(=O)c2sc3nc4c(c(C(F)(F)F)c3c2N)CCC4)n1`: the “protection, negative = more death” value is -75.6%.

`COc1ccc(-c2cc(=O)c3c(O)cc(O)cc3o2)cc1O`: the “protection, negative = more death” value was -43.1%.

Regarding `O=c1[nH]nc(Sc2ncc([N+](=O)[O-])s2)n1-c1ccc2c(c1)OCCO2`, the “protection, negative = more death” value was -79.3%.

For `Cc1cccc(/C=C/c2ccccc2)n1`, the “protection, negative = more death” value is -15.4%.

For the compound `COc1cc2nc(N3CCN(C(=O)C4CCCO4)CC3)nc(N)c2cc1OC` (stereo not given), the “protection, negative = more death” value is 5.27%.

On to `O=C(/C=C/c1ccc(O)cc1)c1ccc(O)cc1O`, for which the “protection, negative = more death” value is -43.6%.

In the case of `Cc1cc(O)c2ccccc2c1O`, the “protection, negative = more death” value is -83.8%.

Regarding `N[C@H](CSC(c1ccccc1)(c1ccccc1)c1ccccc1)C(=O)O`, the “protection, negative = more death” value is -43.3%.

For the compound `O=c1oc2cc(O)ccc2s1`, the “protection, negative = more death” value was -37.6%.

In the case of `CC(C(=O)O)c1ccc2c(c1)[nH]c1ccc(Cl)cc12` (stereo not given), the “protection, negative = more death” value was 8.12%.

For `O=C(O)[C@H](CC(=O)N1C[C@@H]2CCCC[C@H]2C1)Cc1ccccc1`, the “protection, negative = more death” value is 13.4%.

With `Cc1ccc(C(=O)c2ccc(CC(=O)O)n2C)cc1`, the “protection, negative = more death” value is -31.2%.

On to `COc1ccc2nc(NC(=O)Nc3ccccc3)sc2c1`, for which the “protection, negative = more death” value was -62.9%.

As to `O=C(O)c1cccc(-c2noc(-c3ccccc3F)n2)c1`, the “protection, negative = more death” value is -65.3%.

As for `C=CCCCCCCCCC(=O)O`, the “protection, negative = more death” value was 5.55%.

Take `CC[C@@]1(O)C[C@H](O[C@H]2C[C@H](N(C)C)[C@H](O[C@H]3C[C@H](O)[C@H](O[C@H]4CCC(=O)[C@H](C)O4)[C@H](C)O3)[C@H](C)O2)c2c(cc3c(c2O)C(=O)c2c(O)cccc2C3=O)[C@@H]1C(=O)OC`: the “protection, negative = more death” value was -71%.

Turning to `O=S(=O)(O)CCSSCCS(=O)(=O)O`, the “protection, negative = more death” value was -3.06%.

Consider `CN(C)c1ccc2cc(C(=O)N[C@@H](CCCN=C(N)CCl)C(=O)NCc3ccccc3)ccc2c1`, for which the “protection, negative = more death” value was -80.2%.

As to `O=C(OCc1ccccc1)c1ccc(O)cc1`, the “protection, negative = more death” value was 7.45%.

Regarding `COc1ccc(-c2coc3cc(O)ccc3c2=O)cc1`, the “protection, negative = more death” value is -49.1%.

With `Nc1ccc2c(c1)CN1C(=O)c3ccccc3C1=N2`, the “protection, negative = more death” value was -60.2% [at 23.8 µM].
